From PubChem
KB-3-1 tox: kills parental KB-3-1 adenocarcinoma cells | Potency, µM (doses to about 46.1 µM), actives largely listed as cytotoxic | KB-3-1 viability, CellTiter-Glo ATP luminescence, 72 h | actives 1.4% (n = 400,000); note: nearly all actives have a fitted effect of over 60% in size
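Cytotoxicity measured as CellTiter-Glo luminescence after 72 h at 37 C. Compound titrations were pinned onto drug-naive KB-3-1 parental adenocarcinoma cells grown in DMEM with 10% FBS, and normalized data fitted to concentration-response curves.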
TGFb SMAD3 inh: blocks TGF-b signaling; HepG2 CAGA-GFP TGF-b/SMAD3 reporter, GFP fluorescence, 18 h; TGF-beta stimulated, 500 pg/mL final; AID 588855; Potency, µM (doses to about 46.1 µM), most hits filed as inhibitors; actives 1.2% (n = 410,000); note: nearly all actives have a fitted effect of over 65% in size
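First, reporter cells (HEPG2 CAGA-GFP) rested 2 h at 37 degrees C. Next, compounds were pinned in and TGF-beta added to 500 pg/mL final. After 18 h, GFP was imaged per cell and summed per well.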
ATXN2 expr inh: inhibitors of ATXN2 expression. actives 0.72% (n = 360,000). Potency, µM (series often up to 57 µM), most hits filed as inhibitors. AID 1745845. HEK-293 ATXN2-luciferase reporter, luminescence, 24 h; note: nearly all actives have a fitted effect of over 55% in size
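qHTS (up to 57 uM final) was run with 24 h compound exposure of reporter cells at 37 °C. Each well was multiplexed: SteadyGlo luminescence measured ATXN2-luciferase expression after a fluorogenic Gly-Phe-AFC viability readout (25 uM final).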
KB-V1 cytotox: KB-V1 MDR subline cytotoxicity. Potency, µM (titrated, usually from 46.1 µM), actives largely listed as cytotoxic. KB-V1 MDR cells viability, CellTiter-Glo, 72 h. actives 3.4% (n = 400,000); note: nearly all actives have a fitted effect of over 60% in size
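Following 72 h at 37 degrees C with compound, KB-V1 cell viability was read by CellTiter-Glo luminescence, medium being phenol-red-free DMEM plus 10% FBS; concentration-response parameters came from normalized, curve-fitted qHTS data.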
HepG2 tox: counter-screen for TGF-b inhibitors: cytotoxicity in HepG2 cells; HepG2 CAGA-GFP viability, ATP luminescence, 18 h; AID 588856; Potency, µM (titrated, usually from 46.1 µM), most hits filed as cytotoxic; actives 0.76% (n = 410,000)
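HepG2 CAGA-GFP cells (1000/well, DMEM with 1% FBS) received compound, then TGF-beta at 500 pg/mL final, and were incubated 18 hours at 37 degrees C. Viability was read by CellTiter-Glo luminescence. Media-only wells were set as complete cell-killing and DMSO as no toxicity.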
S2 tox: cell viability loss in ATXN counter-screen | Potency, µM (doses to about 56.7 µM), most hits filed as cytotoxic | actives 0.49% (n = 400,000) | S2 cells (HEK-293 line with an ATXN2-luciferase reporter) viability, CellTiter-Fluor protease fluorescence, 24 h; note: nearly all actives have a fitted effect of over 40% in size
Numbers stand for hits; n = inactive; u = inconclusive; x = no result given; ! = a repeat was not active; [ ] = dose if it differs, or a comment. A selection: hits, their analogues and other compounds. The true share with any hit is near 5.9%. Calls come from the whole dose curve; as a rule, active = well fitted curve in the direction sought with a large enough effect; inconclusive = small, poorly fitted or top-dose-only effect, or another doubt; inactive = no such curve, though single readings can be large; an effect the other way counts as inactive or inconclusive.

SMILES | KB-3-1 tox | TGFb SMAD3 inh | ATXN2 expr inh | KB-V1 cytotox | HepG2 tox | S2 tox
COC(=O)C1=C[C@@H](C(=O)OC)C2C3=C(C(=O)[C@@]2(C)NC(=O)c2ccccc2)[C@H](c2ccccc2)[C@@H]2C(=O)N(c4ccccc4)C(=O)[C@@H]2[C@@H]3C1 (stereo not given in full) | x | n | x | x | n | x
Cc1oc2ncnc(N3CCOCC3)c2c1C(=O)Nc1ccc(Br)cc1F | n | n | n | n | n | n
CCOc1ccc(-n2c(C)nc3cc(C(=O)NCc4ccc(C)cc4)ccc32)cc1 | x | u | x | x | n | x
COc1cccc(N2CCN(C(=O)c3ccc(CS(=O)c4ccccc4C)o3)CC2)c1 (stereo not given) | 1µM | n | n | u | n | n
Cc1ccc(/C=C2\SC(=S)N(CCCC(=O)Nc3ccccc3C(=O)O)C2=O)cc1 | n | n | 13µM | u | n | n
CN(C)c1ccc(S(=O)(=O)N2CCCCC2)cc1NC(=O)CCNC(=O)c1ccc(Cl)cc1 | n | n | n | 20.6µM | n | n
COc1ccc(CNC(=O)C[C@H]2C(=O)N(Cc3ccccc3)C[C@@H]2Cc2ccccc2)cc1 | n | u | n | u | n | n
NC(=O)COc1ccccc1/C=C1/SC(=O)N(CC(=O)N2CCc3ccccc3C2)C1=O | n | n | n | 15µM | n | n
O=C1C2C3C=CC(C3)C2C(=O)N1c1ccc(N2CCN(c3ccccn3)CC2)c([N+](=O)[O-])c1 (stereo not given) | n | n | x | 10.3µM | n | u
Oc1ccc(C2CCN(c3ccnc4ccccc34)CC2)cc1O | x | x | n | x | x | x
CCOc1ccccc1C(=O)Nc1cc(-c2ccc(C)cc2)no1 | n | n | n | n | n | n
O=C(/C=C/c1ccccc1)Nc1ccc(Br)cn1 | 5.2µM | n | n | n | n | u
CCCCN(CC)CCCNC(=O)CCN1N=C(c2ccc(OC)cc2)CCC1=O | x | n | x | x | n | x
S=c1[nH]nc(-c2ccc3ccccc3n2)n1-c1ccccc1 | n | n | n | 23µM | n | n
O=[N+]([O-])/C=C/c1cn(Cc2ccccc2)c2ccccc12 | u | u | u | u | n | u
C/C(CC(C)(C)C1CCCCC1)=N\NC(N)=S | n | 6.3µM | 32µM | u | 11µM | 32µM
CN(C)CCCn1c2c3ccccc3ccc2c2oc(=O)c3ccccc3c21 | u | 8.9µM | u | u | 10µM! | u
CCOc1ccccc1CNc1ccc(O)cc1 | u | 16µM | n[11.3 µM] | n | n | u
CCOC1=C2CN(S(=O)(=O)c3ccc(C)cc3)[C@H](c3cccc4ccccc34)C[C@H]2C(C#N)(C#N)C(C#N)(C#N)C1 | n | u | 14µM | n | n | x
O=C(CCl)NC1CCCc2ccccc21 (stereo not given) | n | n | n | u | n | n
O=Nc1ccc(O)c2ncccc12 | 21µM | u | x | 23µM | n | 16µM
CC1CC1C(=O)Nc1ccc(S(=O)(=O)N2CCCCC2)cc1 (stereo not given) | n | n | n | 10µM | n | n
N#CC1=C2SCC(O)(c3ccccc3)N2C(=O)CC1c1ccccc1F (stereo not given) | 9.2µM | n | n | u | n | u
Cc1c2ccccc2cc[n+]1C | n | n | x | n | n | x
CN1c2ccccc2C(C)(C)[C@]12C=Cc1cc(O)ccc1O2 | u | 18µM | n | n | n | u
SMILES | KB-3-1 tox | TGFb SMAD3 inh | ATXN2 expr inh | KB-V1 cytotox | HepG2 tox | S2 tox
CCCN(CCC)C(=O)CC(c1ccccc1)c1ccc(C)cc1O (stereo not given) | n | u | n | 7.3µM | n | n
CN1C(=O)CSc2ccc(NC(=O)N3CCN(c4ccccn4)CC3)cc21 | n | n | n | 18.4µM | n | n
CCNc1oc(-c2cccc3ccccc23)nc1C#N | n | n | n | n | n | u
CC(=O)c1c(C)[nH]c(C(=O)CSc2ncnc3sc(-c4ccccc4)cc23)c1C | n | n | n | 7.31µM | n | u
O=C(NCc1ccccc1Cl)c1ccccc1CCc1ccccc1 | n | n | x | n | n | n
CCOc1ccccc1N(CC)C(=O)c1cc2c(=O)n(CC)c3ccccc3c2s1 | u | 18µM | u | 21µM | n | u
Cc1noc(-c2ccc(-c3noc(-c4cccc(Cl)c4)n3)cc2)n1 | n | n | n | n | n | n
N#CC1=C(N)Oc2c(ccc3cccnc23)C1c1ccccc1 (stereo not given) | 5.2µM | u | n | n | n | u
CCn1c(/C=C/c2ccc(O)c(O)c2)nc2ccccc2c1=O | n | u | x | n | n | n
CC(=O)N1CCc2c(sc3c2c(=O)n(-c2ccccc2)c(=O)n3CC(=O)c2ccc(Cl)cc2)C1 | n | n | n | n | n | n
CCCCOc1cccc(NC(=O)CSc2nnc(C)s2)c1 | n | n | n | n | n | n
CCOC1=C2CN(S(=O)(=O)c3ccc(C)cc3)C(c3cccc(Cl)c3)CC2N(S(=O)(=O)c2ccc(Cl)cc2)C(c2ccccc2)C1 (stereo not given) | 5.2µM | x | x | n | x | x
O=C(CN(Cc1ccccc1)S(=O)(=O)c1ccc2c(c1)OCCO2)N/N=C/c1cccc(Br)c1 | n | u | n | 18µM | n | n
COc1cccc2c1Oc1ncccc1N(c1ccc(C(=O)NCc3ccccc3Cl)s1)C2 | n | u | x | n | n | x
CCCOc1c(OC)cccc1C1CC(=O)Nc2cc3c(cc21)OCO3 (stereo not given) | 10µM | n | n | 16µM | n | n
CN(C)c1c(Cl)cc(/C=C/c2ccnc3ccccc23)cc1Br | 18µM | u | x | 16µM | n | x
CCCC(=O)NC(c1ccccc1Cl)c1ccc2cccnc2c1O (stereo not given) | u | u | 3.2µM | u | n | n
CC(C)OC(=O)n1c(=S)oc2ccccc21 | n | n | n | n | n | n
O=C(c1csc(Nc2cccc3ccccc23)n1)N1CCCC1 | n | n | n | n | n | n
Cc1onc(-c2c(F)cccc2Cl)c1C(=O)Nc1cc(S(=O)(=O)N2CCCCC2)ccc1O | u | u | n | 23.1µM | n | n
O=C(Oc1ccc(Br)cc1C(=O)/C=C/c1ccccc1F)c1ccco1 | n | 16µM | u | n | n | u
COc1cccc(C(=O)NCC2Cc3cccc(-c4nc(C)cnc4C)c3O2)c1OC (stereo not given) | x | x | x | x | x | n
O=C(CSc1nnc(-c2ccc(F)cc2)o1)N1CCCc2ccccc21 | n | n | n | n | n | u
CCCCCn1c(NC(=O)c2ccco2)c(S(=O)(=O)c2ccc(C)cc2)c2nc3ccccc3nc21 | n | u | n | 18µM | n | n
Cc1ccc(C(=O)N(Cc2nnc(-c3ccccc3Cl)o2)C2CC2)o1 | n | n | x | n | 10µM | n
Cc1cc(C)c2nc(C(F)(F)F)nc(N3CCN(C(=O)c4ccco4)CC3)c2c1 | n | n | n | 12µM | n | n
